Bioassay records: PubChem, Broad Institute
In the library only some 2.9% were active in any assay of this set; here they are far more common.
esBAF inh – Bmi1 luciferase reporter increase in mESCs, primary screen, esBAF inhibitor project, mouse ES cells, Bmi1 luciferase knock-in, single point; 24 h; 100% = twice the neutral-well signal; reporter increase, % at 12.5 µM; hit rate 2% among 350,000; in the data active = activation above about 40%; inconclusive = no clear call, values can overlap the other calls;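 note: a rise in the Bmi1 reporter signal indicates esBAF inhibition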
PvdQ acylase – P. aeruginosa PvdQ acylase inhibitors, primary screen, biochemical, fluorescence, plate reader and imaging, single point | AID 488965, 2010 | inhibition, % at 10 µM | hit rate 0.063% among 340,000 | purified PvdQ acylase; in the data active = inhibition above about 30%, passing the limit was not always enough; inconclusive = no clear call, values can overlap the other calls
N-glyco inh – increase of ERlucT glycosylation luciferase signal, primary screen, N-linked glycosylation inhibitor project, D54 ERlucT cells, luminescence, set 2. D54 ERlucT glycosylation luciferase reporter, 24 h; percent of 100 nM tunicamycin response. reporter increase, % at 12.5 µM. hit rate 0.23% among 360,000. AID 588692, 2011;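 active = mean luciferase reporter signal, scaled so untreated is 0 and the glycosylation-blocking control 100, at or above a set limit in every replicate; inconclusive = mean reaches the limit but not every replicate does; inactive = mean below the limit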;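 note: luciferase carries N-glycosylation sites so blocking glycosylation raises the light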
Wnt bcat act – Wnt/beta-catenin pathway activators, primary screen, cell-based, plate reader, single point. Wnt/beta-catenin reporter cell assay, activator. activation, % at 9.35 µM. hit rate 1.2% among 300,000. AID 743398, 2014; in the data active = activation above about 30%, passing the limit was not always enough; inconclusive = no clear call, values can overlap the other calls
MITF TRPM1 HTS – activators of MITF-driven TRPM1 promoter reporter, primary screen, cell-based, SK-MEL-5, luciferase, single point. activation, % at 12.5 µM. hit rate 0.75% among 300,000. AID 588334, 2011. SK-MEL-5 TRPM1-promoter luciferase, 24 h; % of positive control, neutral wells = 0;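 active = mean activation of at least 80% with every replicate also reaching 80%; inconclusive = mean reaches 80% but some replicate falls short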
Vif imaging – HIV Vif self-association inhibitors, primary screen, imaging, HEK293T, single point; HEK293T cells, Vif self-association by quenched fluorescence, 24 h; inhibition, % at 7.49 µM; hit rate 0.35% among 340,000; AID 602346, 2012; in the data active = inhibition above about 50%, passing the limit was not always enough; inconclusive = no clear call, values can overlap the other calls; inactive = below about 31%
Each line names hits and unclear results; the compound was inactive in the other large screens.

COc1ccc(NC(=O)Nc2ccc3c(c2)CC(=O)N([C@@H](C)CO)C[C@@H](C)[C@H](CN(C)S(=O)(=O)c2c(C)noc2C)O3)cc1	none (no result: PvdQ acylase, N-glyco inh, Wnt bcat act, MITF TRPM1 HTS, Vif imaging)
CCc1nnc(NC(=O)C2CCCN(C(=O)c3ccc(Cl)cc3)C2)s1 (stereo not given)	esBAF inh 50
O=S(=O)(c1ccccc1)N1CC[C@@H]2[C@H](CO)Nc3ccc(Br)cc3[C@@H]21	none (no result: PvdQ acylase, N-glyco inh, Wnt bcat act, MITF TRPM1 HTS, Vif imaging)
CCN(c1ccccc1)S(=O)(=O)c1cc(C(=O)Nc2ccc(Br)cc2)ccc1F	none (no result: esBAF inh, Wnt bcat act)
Nc1nonc1-c1nc2ccccc2n1CC(=O)Nc1ccccc1	none
CCOC(=O)Nc1ccc(C)cc1NC(=O)OCC	none (no result: esBAF inh, Wnt bcat act)
CCOC(=O)COn1c(=O)c(-c2ccccc2)[n+]([O-])c2ccccc21	Vif imaging 76.1
Cn1cccc1/C=C1\Cc2ccccc2C1=O	esBAF inh 53, Wnt bcat act 63
CCCCNC(=O)c1cc(-c2ccc3c(c2)OCO3)on1	none
CC(=O)N1CCN(C(=O)c2ccc(-c3cccc(C(F)(F)F)c3)o2)CC1	none
CC(=O)Nc1ccc(/C=N/N2CCCCC2)cc1	esBAF inh 62
C#Cc1ccc(CN2CCC(C(=O)Nc3ccc(Oc4ccccc4)nc3)CC2)cc1	none
O=C(OCC(=O)c1c[nH]c2ccccc12)c1cccc([N+](=O)[O-])c1	none
O=S(=O)(N[C@@H]1CC[C@@H](CCn2cc(-c3cccc(F)c3)nn2)O[C@H]1CO)c1ccc(F)cc1	none (no result: PvdQ acylase, N-glyco inh, Wnt bcat act, MITF TRPM1 HTS, Vif imaging)
C[C@@H]1CN([C@H](C)CO)C(=O)c2cc(NC(=O)CCC(F)(F)F)ccc2O[C@@H](C)CCCCO[C@H]1CN(C)Cc1ccc(Cl)c(Cl)c1	none (no result: PvdQ acylase, N-glyco inh, Wnt bcat act, MITF TRPM1 HTS, Vif imaging)
Nc1c(C(=O)c2ccccc2)oc2ccc(Br)cc12	esBAF inh 72.3
c1ccc2c(c1)Cc1cc3ccccc3nc1-2	Wnt bcat act 44.4
COc1cccc(/C=N/NC(=O)CCCC(=O)Nc2ccc(Br)cc2)c1	none (no result: esBAF inh)
CN=C(c1ccc(C)cc1)n1c(=S)nc(-c2ccc(C)cc2)n(C)c1=S	esBAF inh 83, Wnt bcat act 55
C[C@H]1CN([C@@H](C)CO)C(=O)Cc2cc(NC(=O)Cn3cnnn3)ccc2O[C@@H]1CN(C)Cc1ccc(Cl)c(Cl)c1	none (no result: PvdQ acylase, N-glyco inh, Wnt bcat act, MITF TRPM1 HTS, Vif imaging)
COC(=O)/C(=C1/Oc2cc(C)oc(=O)c2S1)C(F)(F)F	none
CC(=O)Nc1c(-c2ccc3ccccc3c2)nc2ccccn12	esBAF inh 57, MITF TRPM1 HTS 82
COc1ccc(CNC(=O)C(=O)NCC(c2ccco2)N2CCOCC2)cc1 (stereo not given)	Wnt bcat act 40.4 (no result: Vif imaging)
O=C(OCc1cc(=O)n2ccsc2n1)c1ccc(O)cc1O	esBAF inh 54
COc1ccccc1C(=O)Nc1nsc(-c2ccccc2)n1	esBAF inh 46, Wnt bcat act inconclusive, MITF TRPM1 HTS inconclusive
CCCCCn1c(CN2CCN(C(=O)c3ccco3)CC2)nc2c1c(=O)n(C)c(=O)n2C	Wnt bcat act 60.7 (no result: MITF TRPM1 HTS)
COc1ccc(-c2ccc(C#N)c(SCC(=O)NCc3ccco3)n2)cc1OC	none (no result: esBAF inh, MITF TRPM1 HTS)
C[C@H](CO)N1C[C@H](C)[C@@H](CN(C)C(=O)NC2CCCCC2)Oc2c(NC(=O)NC3CCCCC3)cccc2C1=O	none (no result: PvdQ acylase, N-glyco inh, Wnt bcat act, MITF TRPM1 HTS, Vif imaging)
CN1CCN(c2nc3ccccn3c(=O)c2C=O)CC1	none (no result: Wnt bcat act, MITF TRPM1 HTS)
Cc1ccsc1CCNC(=O)C1CCC(=O)N(CCc2cccc(F)c2)C1 (stereo not given)	esBAF inh 65, MITF TRPM1 HTS 95
COc1cc(C(=O)Nc2ccc(C(C)=O)cc2)c(Br)c(OC)c1OC	esBAF inh 48
NC(=O)c1cc2c(s1)-c1cc(Cl)ccc1SC2	none
C/C(=N/NC(=O)c1ccccn1)c1ccc(O)cc1	Wnt bcat act inconclusive
Cc1ccc(-c2cn(-c3ccccc3)c(=S)[nH]2)cc1C	esBAF inh inconclusive, Wnt bcat act 38, MITF TRPM1 HTS 123
Cc1cccc([C@@H]2[C@@H]3C(=O)N(Cc4ccccc4)C(=O)[C@@H]3[C@]3(Cc4ccccc4)C(=O)N(c4cccc(Cl)c4)C(=O)N23)c1	N-glyco inh 41
O=C(O)c1cccc(Cn2c(Cl)c(/C=N/NC(=O)c3ccc(O)cc3)sc2=O)c1	none (no result: Vif imaging)
O=C(Nc1cccc(F)c1)c1ccc2c(c1)OCO2	esBAF inh 78 (no result: Wnt bcat act, Vif imaging)
O=C(Nc1cccc(-c2ccc(N3CCOCC3)nn2)c1)c1ccc([N+](=O)[O-])cc1	esBAF inh 52, Wnt bcat act 31, MITF TRPM1 HTS 99
N#Cc1cccc(-c2ccc3c(c2)[C@@H]2[C@@H](CCN2C(=O)c2ccncc2)[C@@H](CO)N3)c1	esBAF inh 61 (no result: PvdQ acylase, N-glyco inh, Wnt bcat act, MITF TRPM1 HTS, Vif imaging)
COc1ccc(-c2cc(C(=O)Nc3cc(OC)c(OC)c(OC)c3)[nH]n2)c(C)c1	none (no result: PvdQ acylase, MITF TRPM1 HTS)
COCCCNC(=O)Cc1ccc(S(=O)(=O)N2CCOCC2)s1	Wnt bcat act 55
O=C(COc1ccccc1[N+](=O)[O-])Nc1ccc(Br)cc1	Wnt bcat act 48 (no result: esBAF inh)
O=C(Nc1ccc(Cl)cc1)N1CCC(c2ccccc2)C1 (stereo not given)	Wnt bcat act 56, MITF TRPM1 HTS 116 (no result: esBAF inh)
O=[N+]([O-])c1ccccc1-c1ccc(/C=N/n2cnnc2)o1	none (no result: Wnt bcat act, Vif imaging)
COc1ccc(NC(=O)N(C)C[C@@H]2Oc3ccc(NC(=O)Cn4cnnn4)cc3C(=O)N([C@H](C)CO)C[C@H]2C)cc1	none (no result: PvdQ acylase, N-glyco inh, Wnt bcat act, MITF TRPM1 HTS, Vif imaging)
CCCOc1ccc(-c2cc(C(=O)NCC3CCCO3)c3ccccc3n2)cc1 (stereo not given)	esBAF inh 23
COc1ccc(S(=O)(=O)Nc2ccc3c(c2)C(=O)N([C@H](C)CO)C[C@@H](C)[C@H](CN(C)C(=O)NC2CCCCC2)OCCCC[C@@H](C)O3)cc1	none (no result: PvdQ acylase, N-glyco inh, Wnt bcat act, MITF TRPM1 HTS, Vif imaging)
CC(=O)c1cc2c(=O)c3cc(C)ccc3oc2nc1C	esBAF inh 60.0 (no result: Wnt bcat act, Vif imaging)
CC(OC(=O)c1ccccc1C(=O)O)c1ccccc1 (stereo not given)	Vif imaging 53
O=C(CSCc1c(F)cccc1F)Nc1ccccc1	esBAF inh 51 (no result: MITF TRPM1 HTS)
CCOC(=O)c1c(C)[nH]c(C(=O)OCC(=O)NCc2ccccc2)c1C	none
COc1ccc2cc(-c3cccnc3)ncc2c1	Wnt bcat act inconclusive, MITF TRPM1 HTS 97
